Only some compounds are listed: those with a hit (about 3.1% of all), similar ones and a draw of the others.
PLK1 PBD block = qHTS for Inhibitors of PLK1-PDB (polo-like kinase 1 - polo-box domain): Primary Screen. Plk1 PBD binding of FITC phosphopeptide, fluorescence polarization. Serine/threonine-protein kinase PLK1 (Homo sapiens), P53350. Potency, µM, inactives show max response, negative = inhibition, most hits filed as inhibitors. 360,000 compounds, 2.8% hits; also: potency is read from the fitted curve at half-maximal effect; series mostly up to about 57 µM; nearly all actives have a fitted effect of over 65% in size
VDR inhibitor = Inhibitors of the vitamin D receptor (VDR): qHTS; Vitamin D3 receptor (Homo sapiens), P11473; VDR-SRC2-3 peptide fluorescence polarization, 2 h; Potency, µM, for inactives: max response, negative = inhibition, most hits filed as inhibitors; 400,000 compounds, 0.93% hits; AID 504847, 2011; also: potency is read from the fitted curve at half-maximal effect
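Compounds are added to VDR with labelled SRC2-3 coactivator peptide and held 2 h at room temperature. Inhibition of the VDR–peptide interaction is then read as a change in fluorescence polarization.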
PI4K2A inh = qHTS for small molecular inhibitors of PI4K2A; Phosphatidylinositol 4-kinase type 2-alpha (Homo sapiens), Q9BTU6; purified PI4K2A, ADP-Glo luminescence, 1 h; active compounds read low; activity change, negative = inhibition, % at 76.9 µM; 420,000 compounds, 0.13% hits; AID 1346378, 2018; in the data active = activity change below about -50%; inconclusive = mostly about -30% to -49%;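 also: -100% = wells without enzyme as full effect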
Target sequence (Q9BTU6 whole entry, looked up): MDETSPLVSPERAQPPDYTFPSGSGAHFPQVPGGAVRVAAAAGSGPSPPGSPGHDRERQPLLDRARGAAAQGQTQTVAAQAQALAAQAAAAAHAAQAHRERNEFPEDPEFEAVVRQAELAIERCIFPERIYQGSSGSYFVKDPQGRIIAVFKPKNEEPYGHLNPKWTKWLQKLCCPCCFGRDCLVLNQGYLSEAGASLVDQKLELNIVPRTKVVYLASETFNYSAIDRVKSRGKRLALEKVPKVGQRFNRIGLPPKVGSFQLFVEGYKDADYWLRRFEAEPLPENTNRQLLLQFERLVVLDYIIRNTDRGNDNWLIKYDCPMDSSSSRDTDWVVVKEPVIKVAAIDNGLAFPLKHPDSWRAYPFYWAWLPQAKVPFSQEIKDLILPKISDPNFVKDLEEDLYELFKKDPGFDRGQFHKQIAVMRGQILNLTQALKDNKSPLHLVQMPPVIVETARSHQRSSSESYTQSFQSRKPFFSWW
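Compounds are screened against recombinant PI4K2A using PI as substrate and ATP, the latter dispensed at 300 microM. Reactions run one hour at ambient temperature before ADP-Glo detection; full inhibition defined by wells lacking enzyme.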
GLS inh = qHTS for Inhibitors of Glutaminase (GLS) | GLS enzymatic activity, qHTS titration | AID 624170, 2012 | Potency, µM (series often up to 45.5 µM), for inactives: at the top dose activity change, negative = inhibition, most hits filed as inhibitors | 410,000 compounds, 0.21% hits; also: potency is read from the fitted curve at half-maximal effect
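hKGA in 45 mM KH2PO4 (pH 8.2), 0.02% Tween-20 with compound, then 1mM L-Glutamine (stock as added) plus glutamate oxidase/HRP/Amplex red coupling mix. Fluorescence read initially and after 30 min at RT; signal change reflects glutamate formation.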
GCN5L2 inh = qHTS Assay for Inhibitors of GCN5L2 | 390,000 compounds, 0.21% hits | GCN5L2 HAT assay, ThioGlo1 CoA-SH fluorescence | AID 504327, 2011 | Potency, µM (titrated, usually from 58.9 µM), for inactives: at the top dose activity change, negative = inhibition, usual class: inhibitors; also: potency is read from the fitted curve at half-maximal effect
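qHTS, 1536-well. 20nM enzyme, pH 7.5 HEPES/EDTA/Tween-20 buffer; 15 min compound preinc., RT. Start: 75uM H3(1-25), 70uM AcCoA, 50uM ThioGlo1. Read Ex340/Em540 at t=0 (autofluorescence flag) and t=20 min.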
Numbers without * were called inactive; ? = inconclusive; . = no result shown; [ ] = remark or other dose. Unless noted, calls follow the shape of the dose curve; as a rule, active = well fitted curve in the direction sought with a large enough effect; inconclusive = small, poorly fitted or top-dose-only effect, or another doubt; inactive = no such curve, though single readings can be large; an effect the other way counts as inactive or inconclusive. Unless noted, % is scaled to controls: 0 for no effect and ±100 for the full control effect.

SMILES	PLK1 PBD block	VDR inhibitor	PI4K2A inh	GLS inh	GCN5L2 inh
O=C(COC(=O)c1cccnc1Cl)c1ccccc1	1%	4%	-71*	-9%	-1%
Cc1c(C)c2ccc(OCC(=O)NC(Cc3ccc(Cl)cc3)C(=O)O)cc2oc1=O (stereo unspecified)	-13%	3%	-10	19%	-13%
C=CCN1[C@H](C)COc2cccc(N3CCCC3)c2S1(=O)=O	.	.	-1	.	.
COc1cc(/C=C2/SC(=O)N(Cc3ccccc3Cl)C2=O)ccc1OCc1ccncc1	-4%	89µM*	3	-8%	-3%
C=C[C@]1(C)C[C@@H](OC(=O)CO)[C@]2(C)C(C)CC[C@]3(CCC(=O)[C@H]32)[C@@H](C)[C@@H]1O (stereo partly specified)	.	.	.	-5%	.
CC(=O)N1c2ccc(S(=O)(=O)N3CCCCC3)cc2CC1C(=O)Nc1ccc(F)cc1C (stereo unspecified)	27µM*	?	-1	-2%	?
CCOC(=O)C(C(=O)OCC)C(Nc1ccc(Br)cc1)c1ccccc1 (stereo unspecified)	-7%	79µM*	26	11%	-4%
CN(Cc1ccccc1)C(=O)Cn1c(=O)c2cccn2c2ccc(F)cc21	.	6%	-3	-10%	-5%
Cc1ccc(N2C(S)=C(C#N)C(=O)NC2c2ccco2)cc1 (stereo unspecified)	-28%	40µM*	-9	-14%	-9%
COc1ccc(N2CCN(S(=O)(=O)c3ccc(CC(C)C)cc3)CC2)cc1	.	-4%	0	1%	0%
Cc1cccc(Cn2cc(/C=C/[N+](=O)[O-])c3ccccc32)c1	-26%	?	26	-8%	-13%
COC(=O)[C@H]1C[C@@]2(N3CCCCC3)c3ccccc3N(C(=O)OC(C)(C)C)[C@H]2N1C(=O)OC(C)(C)C	.	.	-2	.	.
O=C(CNC(=O)OCc1ccccc1)NCC(=O)Oc1ccc([N+](=O)[O-])cc1	12µM*	-27%	-3	3%	.
CCCCN(CC)Cc1ccc(CNC(=S)Nc2c(C)cc(C)cc2C)o1	13µM*	-6%	6	3%	-4%
Cc1cccc(-n2c(O)c(C=Nc3ccccc3-c3n[nH]c(=S)[nH]c3=O)c3ccccc3c2=O)n1	27µM*	-21%	1	19%	-8%
COc1ccc(-n2cc(C(=O)NCc3ccccc3)c3ccccc3c2=O)cc1	.	3%	-2	-4%	-10%
O=C(c1ccc(N2CCOCC2)cc1)N1CCCC(Nc2ccccc2)C1 (stereo unspecified)	9.5µM*	?	3	?	-2%
C=C(C)C(=O)Nc1cccc(C2=NOC3(C2)C[C@@H](C(N)=O)N(C(=O)C2(C)CC2)C3)c1 (stereo partly specified)	?	7%	-6	28µM*	-35%
COc1ccccc1N(O)C1CC(=O)N(c2ccc(F)cc2)C1=O (stereo unspecified)	5.3µM*	?	?	15%	-13%
Cc1cc(-c2ccccc2)nc(N(C)NC(=O)c2cccc(C(F)(F)F)c2)c1S(C)(=O)=O	30µM*	-10%	2	14%	-10%[0.501 µM]
Cc1[nH]n(-c2ccccc2)c(=O)c1C(c1cc(Cl)ccc1O)c1c(C)[nH]n(-c2ccccc2)c1=O	.	?	-51*	-4%	2%
FC(F)Oc1ccc(-c2csc(NNC3=NCCCCC3)n2)cc1	3.8µM*	?	-30	?	-4%
O=C(N/N=C/c1ccc(F)cc1)c1cc(-c2ccco2)nc2ccccc12	?	3%	?	10µM*	?
Oc1ccc(-c2cn3c(n2)SCC3)cc1	-10%	-6%	-7	9%	-3%[0.501 µM]
COc1cc(-c2nc3ccc(C)cn3c2Nc2ccc3c(c2)OCCO3)ccc1O	-3%	-6%	2	13µM*	-15%
SMILES	PLK1 PBD block	VDR inhibitor	PI4K2A inh	GLS inh	GCN5L2 inh
COc1ccc(C(=O)Nc2cccc(/C=C(\CCC(=O)O)c3nc4ccccc4s3)c2)cc1	11µM*	?	-8	8%	-14%
CC(C)C[C@@H](CNCC(=O)[C@H](CC(C)C)NC(=O)c1[nH]cnc1C(=O)N[C@H](CN)CC(C)C)NC(=O)c1nc[nH]c1C(=O)N[C@@H](Cc1ccccc1)C(=O)O	21µM*	?	-8	-13%	.
COc1nc2ccccc2nc1CCC(=O)O	30µM*	-6%	-1	13%	-6%
O=C(CN(CCc1ccccc1)S(=O)(=O)c1ccc(F)cc1)N1CCOCC1	.	.	0	.	.
CC(C)(C)C1CCc2nc(NC(=O)COc3ccc(F)cc3)sc2C1 (stereo unspecified)	.	10%	-9	-11%	-4%
COc1ccc2c(c1)CCCN2C(=O)C1CCCN(S(=O)(=O)c2ccc(Br)s2)C1 (stereo unspecified)	.	.	-2	.	.

Compound activity as filed in PubChem.
